The record followed here is PubChem BioAssay.

Activity calls are given as the source filed them.

Test [1] in a line: binders of probe aFSTL3 on microarray, primary screen, stem cell growth factor project, biochemical, small-molecule microarray, fluorescence 635/667 (AID 1064).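 Also: measures binding of the biotinylated anti-FSTL3 antibody to printed compounds.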 The following applies: higher = more signal.
Test [2] can be described thus: binders from COS7 lysate, DM2A8 probe, primary screen, torsin A project, cell lysate, small-molecule microarray, fluorescence 635/667 (AID 1065). To be noted: higher = more signal, COS7 lysate expressing mutant human TOR1A.
Test [3] can be described thus: binders of probe aFGF2 on microarray, primary screen, stem cell growth factor project, biochemical, small-molecule microarray, fluorescence 635/667 (AID 1067).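 Also: measures binding of biotinylated aFGF2 protein to printed compounds on slides; z-score merges feature fluorescence and signal-to-noise across triplicate slides.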 The following applies: higher = more signal.
Test [4] can be described thus: binders of probe aFGF10 on microarray, primary screen, stem cell growth factor project, biochemical, small-molecule microarray, fluorescence 635/667 (AID 1071).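 Also: score merges 667 nm spot intensity and signal to noise from triplicate slides.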 To be noted: higher = more signal.
Test [5] addresses Neurogenic locus notch homolog protein 2 (Homo sapiens) (UniProt Q04721). Put plainly: Notch2 binders on small-molecule microarrays, primary screen, biochemical, small-molecule microarray, 635 nm fluorescence, stem cell growth factors (AID 1073). To be noted: Notch2 binding, higher = more signal.
For test [6], the target named is Pro-neuregulin-1, membrane-bound isoform (Homo sapiens) (UniProt Q02297). The test is described as follows: NRG1 binders on small-molecule microarrays, primary screen, psychiatric disease protein project, biochemical, small-molecule microarray, fluorescence 635/667 (AID 1075).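 Also: score combines 667 nm spot fluorescence with signal to noise.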 To be noted: NRG1 binding, 635 nm fluorescence, higher = more signal.
The test system of test [7] is Neuregulin-1 EGF-like domain. The test is described as follows: binders of neuregulin-1 EGF-like domain, primary screen, biochemical, small-molecule microarray, 635 nm fluorescence (AID 1081).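 Also: binding of the protein to compounds printed on small-molecule microarray slides.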 To be noted: small-molecule microarray binding, higher = more signal.
The nature of test [8]: FRG1 promoter luciferase signal modulators, primary screen, FRG1 inhibition for FSHD, cell-based, C2C12 myotubes, firefly/Renilla luciferase, luminescence (AID 1084). The following applies: higher = more signal, called active from +8 up or from −8 down.
The nature of test [9]: binders of probe aFST on microarray, primary screen, stem cell growth factor project, biochemical, small-molecule microarray, fluorescence 635/667 (AID 1086).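 Also: score merges 667 nm fluorescence with signal-to-noise of each printed compound spot.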 The following applies: higher = more signal.
Test [10] is described as follows: binders of probe aHhip on microarray, primary screen, stem cell growth factor project, biochemical, small-molecule microarray, fluorescence 635/667 (AID 1087).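 Also: score merges spot fluorescence at 667nm with spot signal to noise ratio.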 The following applies: higher = more signal.
Test [11] concerns PRMT1 (protein arginine N-methyltransferase 1). Put plainly: PRMT1 binders on small-molecule microarrays, primary screen, biochemical, small-molecule microarray, 635 nm fluorescence (AID 1088).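 Also: binding of Prmt1 protein to compounds spotted on small-molecule microarray slides.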 The following applies: small-molecule microarray binding, higher = more signal.
Test [12] can be described thus: yeast growth modulation, basal conditions, primary screen, YJM789 clinical isolate, OD600, 24 h (AID 1089).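 Also: growth of clinical yeast isolate S. cerevisiae YJM 789 seeded 1000 cells per well; test concentration not given here.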 The following applies: S. cerevisiae YJM789 growth, higher = more signal, called active from +8 up or from −8 down.
A short description of test [13]: fission yeast growth modulation, primary screen, strain 972, OD600, 24 h, no modulator (AID 1090).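 Also: basal condition with compound alone and no growth modifier present; test concentration not given here.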 The following applies: S. pombe 972 growth, higher = more signal, called active from +8 up or from −8 down.
Test [14] can be described thus: S. cerevisiae growth modulation with rapamycin, primary screen, strain BY4716, OD600, 96 h (AID 1091). Also: test concentration not given here. To be noted: higher = more signal, called active from +8 up or from −8 down.
Test [15] has as its target Torsin-1A-interacting protein 2 (Homo sapiens) (UniProt Q8NFQ8). The test is described as follows: LULL1 binders on small-molecule microarray, primary screen, cell lysate, human LULL1 lysate, 635/667 nm fluorescence (AID 1092).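 Also: probe is lysate of COS7 cells overexpressing human LULL1; score merges per-feature 667 nm fluorescence with signal-to-noise.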 To be noted: hLULL1 lysate binding, 635 nm fluorescence, higher = more signal.
The nature of test [16]: E. coli growth modulation, two-sided OD650, primary screen, E. coli filamentation project, strain DRC41, 24 h (AID 1093).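 Also: MC1000 strain lacking acrAB efflux and sulA so SOS filamentation is blocked; test concentration not given here.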 The following applies: OD650, 24 h, higher = more signal, called active from +8 up or from −8 down.
A short description of test [17]: small-molecule microarray binders of probe aLefty2, primary screen, biochemical, biotinylated probe, 635/667 nm fluorescence (AID 1094).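 Also: score merges spot fluorescence near 667 nm with spot signal-to-noise ratio.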 The following applies: higher = more signal.
Test [18] has as its system Noggin (protein binding on small-molecule microarray). The test is described as follows: Noggin binders on small-molecule microarray, primary screen, biochemical, 635/667 nm fluorescence (AID 1095).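 Also: score merges 667 nm feature fluorescence with signal to noise over triplicate slides.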 The following applies: 635 nm fluorescence, higher = more signal.
In test [19] the target is Neurogenic locus notch homolog protein 3 (Homo sapiens) (UniProt Q9UM47). The test is described as follows: NOTCH3 binders on small-molecule microarray, primary screen, biochemical, 635/667 nm fluorescence (AID 1096). The following applies: NOTCH3 binding, 635 nm fluorescence, higher = more signal.
A short description of test [20]: small-molecule microarray binders of probe aEGFR, primary screen, biochemical, biotinylated probe, 635/667 nm fluorescence (AID 1097).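 Also: probe is a biotinylated anti-EGFR antibody binding compounds printed on slides; score combines fluorescence near 667 nm and signal to noise of each spot.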 The following applies: higher = more signal.

Pro-neuregulin-1, membrane-bound isoform (Homo sapiens), sequence (Q02297 whole entry, looked up, the tested form may be a part, canonical isoform): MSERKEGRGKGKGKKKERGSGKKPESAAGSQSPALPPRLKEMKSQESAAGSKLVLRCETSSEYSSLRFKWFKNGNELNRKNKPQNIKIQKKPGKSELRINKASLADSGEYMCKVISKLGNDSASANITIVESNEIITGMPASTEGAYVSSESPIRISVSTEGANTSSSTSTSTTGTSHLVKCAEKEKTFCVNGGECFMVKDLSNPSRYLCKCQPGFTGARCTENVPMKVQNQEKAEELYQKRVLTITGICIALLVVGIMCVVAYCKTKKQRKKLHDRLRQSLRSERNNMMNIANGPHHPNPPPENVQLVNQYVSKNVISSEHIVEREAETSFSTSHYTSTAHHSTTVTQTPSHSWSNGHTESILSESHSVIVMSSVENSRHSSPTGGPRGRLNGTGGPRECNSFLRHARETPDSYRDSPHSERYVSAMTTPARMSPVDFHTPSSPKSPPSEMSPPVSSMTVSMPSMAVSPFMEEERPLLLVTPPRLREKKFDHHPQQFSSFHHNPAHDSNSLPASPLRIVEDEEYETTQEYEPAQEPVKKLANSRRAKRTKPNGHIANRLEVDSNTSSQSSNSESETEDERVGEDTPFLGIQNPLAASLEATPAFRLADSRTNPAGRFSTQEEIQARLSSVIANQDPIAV
Neurogenic locus notch homolog protein 2 (Homo sapiens), sequence (Q04721 whole entry, looked up, canonical isoform): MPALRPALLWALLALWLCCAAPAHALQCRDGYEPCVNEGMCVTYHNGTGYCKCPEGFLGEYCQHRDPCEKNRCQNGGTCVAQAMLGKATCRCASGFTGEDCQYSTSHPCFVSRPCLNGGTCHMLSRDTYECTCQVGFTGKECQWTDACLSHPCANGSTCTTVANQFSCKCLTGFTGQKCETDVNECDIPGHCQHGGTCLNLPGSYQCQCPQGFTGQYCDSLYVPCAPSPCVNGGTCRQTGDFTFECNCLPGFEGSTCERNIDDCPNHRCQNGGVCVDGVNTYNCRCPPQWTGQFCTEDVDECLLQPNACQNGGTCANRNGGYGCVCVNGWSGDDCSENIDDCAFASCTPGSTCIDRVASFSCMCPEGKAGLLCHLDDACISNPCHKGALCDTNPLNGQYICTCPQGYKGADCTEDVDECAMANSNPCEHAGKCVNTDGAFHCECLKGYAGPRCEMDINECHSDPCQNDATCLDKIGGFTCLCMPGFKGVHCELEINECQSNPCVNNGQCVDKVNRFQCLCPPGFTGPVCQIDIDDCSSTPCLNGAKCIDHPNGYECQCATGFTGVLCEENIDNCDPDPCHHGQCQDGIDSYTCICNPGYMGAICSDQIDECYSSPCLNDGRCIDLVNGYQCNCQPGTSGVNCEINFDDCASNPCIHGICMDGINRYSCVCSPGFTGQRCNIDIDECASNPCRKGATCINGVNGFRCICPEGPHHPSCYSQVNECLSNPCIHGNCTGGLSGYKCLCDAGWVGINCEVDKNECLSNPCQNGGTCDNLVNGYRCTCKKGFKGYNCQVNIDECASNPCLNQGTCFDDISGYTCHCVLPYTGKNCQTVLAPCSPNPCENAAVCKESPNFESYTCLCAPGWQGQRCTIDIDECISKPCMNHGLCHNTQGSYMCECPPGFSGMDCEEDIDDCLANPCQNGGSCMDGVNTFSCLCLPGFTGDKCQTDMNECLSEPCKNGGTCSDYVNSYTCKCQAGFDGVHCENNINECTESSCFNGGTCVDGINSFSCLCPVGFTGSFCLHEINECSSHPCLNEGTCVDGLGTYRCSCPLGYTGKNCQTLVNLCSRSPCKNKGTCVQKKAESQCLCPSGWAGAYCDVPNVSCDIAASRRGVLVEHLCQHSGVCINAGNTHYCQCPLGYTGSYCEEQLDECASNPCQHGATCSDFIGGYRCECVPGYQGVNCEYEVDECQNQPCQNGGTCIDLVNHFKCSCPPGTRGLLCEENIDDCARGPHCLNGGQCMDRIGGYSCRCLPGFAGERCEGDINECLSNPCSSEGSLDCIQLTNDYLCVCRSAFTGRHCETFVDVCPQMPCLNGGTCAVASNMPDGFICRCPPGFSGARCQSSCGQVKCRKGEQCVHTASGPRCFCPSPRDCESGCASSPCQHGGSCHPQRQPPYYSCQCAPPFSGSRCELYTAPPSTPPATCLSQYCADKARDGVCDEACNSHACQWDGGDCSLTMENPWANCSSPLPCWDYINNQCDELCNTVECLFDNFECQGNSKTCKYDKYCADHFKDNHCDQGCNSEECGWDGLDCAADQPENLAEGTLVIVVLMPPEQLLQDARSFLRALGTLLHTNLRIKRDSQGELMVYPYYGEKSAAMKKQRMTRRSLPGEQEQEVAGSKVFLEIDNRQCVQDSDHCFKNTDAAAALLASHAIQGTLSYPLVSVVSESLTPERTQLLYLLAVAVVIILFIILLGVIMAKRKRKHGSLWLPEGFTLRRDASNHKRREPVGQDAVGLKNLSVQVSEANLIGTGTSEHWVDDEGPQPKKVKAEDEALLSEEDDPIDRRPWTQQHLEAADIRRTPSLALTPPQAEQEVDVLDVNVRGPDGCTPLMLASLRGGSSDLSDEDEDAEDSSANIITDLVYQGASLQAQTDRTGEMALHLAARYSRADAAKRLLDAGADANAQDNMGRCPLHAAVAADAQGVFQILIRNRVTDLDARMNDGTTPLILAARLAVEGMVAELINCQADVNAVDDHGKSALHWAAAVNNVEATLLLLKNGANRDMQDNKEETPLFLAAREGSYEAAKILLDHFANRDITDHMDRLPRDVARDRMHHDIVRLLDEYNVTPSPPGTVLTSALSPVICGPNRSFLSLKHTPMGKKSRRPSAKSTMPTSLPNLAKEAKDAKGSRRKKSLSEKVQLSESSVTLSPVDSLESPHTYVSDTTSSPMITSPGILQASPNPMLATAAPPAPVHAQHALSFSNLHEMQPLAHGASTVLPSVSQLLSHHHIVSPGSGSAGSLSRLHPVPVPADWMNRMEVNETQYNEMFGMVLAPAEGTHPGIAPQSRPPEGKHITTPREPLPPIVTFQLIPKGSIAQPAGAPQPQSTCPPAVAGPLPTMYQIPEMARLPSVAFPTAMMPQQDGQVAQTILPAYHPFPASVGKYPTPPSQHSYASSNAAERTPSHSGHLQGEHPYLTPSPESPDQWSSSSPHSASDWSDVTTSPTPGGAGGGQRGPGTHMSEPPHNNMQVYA
Torsin-1A-interacting protein 2 (Homo sapiens), sequence (Q8NFQ8 whole entry, looked up): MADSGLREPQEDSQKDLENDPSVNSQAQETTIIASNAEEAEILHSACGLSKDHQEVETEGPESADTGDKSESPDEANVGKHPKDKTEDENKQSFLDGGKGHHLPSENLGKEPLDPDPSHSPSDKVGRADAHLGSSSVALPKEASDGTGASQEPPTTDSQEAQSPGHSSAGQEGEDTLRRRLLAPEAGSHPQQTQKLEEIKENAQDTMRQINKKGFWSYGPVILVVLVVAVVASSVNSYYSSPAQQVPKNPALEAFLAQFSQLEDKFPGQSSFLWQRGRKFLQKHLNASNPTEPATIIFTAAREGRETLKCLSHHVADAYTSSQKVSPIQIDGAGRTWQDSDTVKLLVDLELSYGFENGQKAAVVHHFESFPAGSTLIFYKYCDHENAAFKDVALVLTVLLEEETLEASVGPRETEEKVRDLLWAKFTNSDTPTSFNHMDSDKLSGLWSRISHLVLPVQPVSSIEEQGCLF

Regarding `C=CCOC(=O)[C@@H]1[C@H]2C(=O)O[C@H](c3ccccc3)[C@H](c3ccccc3)N2[C@H](c2ccc(OCCOC(=O)[C@H]3C[C@H]4C(=O)N[C@@H](CC(C)C)C(=O)N4[C@H]3c3cccc(OCCO)c3)cc2)[C@@]12C(=O)Nc1ccc(I)cc12`, the composite z-score is -0.187 in test [1]; 0.83 in test [2]; -0.0232 in test [3]; 0.81 in test [4]; 0.809 in test [5]; 0.71 in test [6]. Also, the composite z-score is 1.27 in [7]; 0.186 in [9]; -0.0296 in test [10]; 1.53 in test [11]; 2.66 in test [15]; -0.0849 in [17]. Besides, the composite z-score is 1.58 in test [18], 1.06 in [19] and -0.0769 in test [20]. For the same compound, the z-score in test [8] is 1.6 (inactive); in test [12], 0.705 (inactive); in [13] it was 0.492 (inactive); in test [14] it was 2.65 (inactive); in test [16], 0.147 (inactive).
Turning to `Cc1ccc(N2C(=O)c3ccccc3[C@](C)(C(=O)NCCN3CCOCC3)[C@@H]2c2ccc(CO)cc2)nc1`, the composite z-score in test [1] was 1.54; in test [2] it was -0.653; in test [3], -0.0249; in test [4] it was -0.112; in test [5], -1.41; in test [6] it was -0.819. Also, the composite z-score in test [7] is 0.0367; in test [9] it was -0.748; in test [10], -0.287; in test [11] it was -0.405; in test [15], 1.04; in test [17] it was 0.0216. Moreover, the composite z-score in [18] is -1.02; in [19], -1.74; in test [20], -0.312. The z-score was 0.517 (inactive) in test [8]; 0.0623 (inactive) in test [12]; -0.822 (inactive) in test [13]; -0.324 (inactive) in test [14]; -1.4 (inactive) in test [16].
As to `CC(=O)NCCCC[C@@H]1NC(=O)[C@@H]2C[C@H](C(=O)NCCCCCC[N+](C)(C)C)[C@H](c3cccc(OCCO)c3)N2C1=O`, the composite z-score in [1] is -0.0722; in test [2] it was 1.23; in test [3], -0.0098; in [4] it was 0.498; in [5], 0.0496; in test [6], 1.52. In addition, the composite z-score was 1.35 in test [7]; 0.715 in [9]; -0.0296 in test [10]; 1.54 in test [11]; 2.46 in [15]; 0.0283 in [17]. Also, the composite z-score in [18] was 1.03; in [19], 1.02; in test [20], -0.115. Further, the z-score is 3.12 (inactive) in test [8]; 0.801 (inactive) in test [12]; 0.385 (inactive) in test [13]; 1.1 (inactive) in test [14]; -0.104 (inactive) in [16].
With `C=C(C(=O)CC[C@@H](OC(=O)c1cccnc1)c1ccc(OCCO)cc1)C(C)C`, the composite z-score was -0.408 in test [1]; -0.294 in test [2]; -0.113 in [3]; 1.27 in test [4]; -0.121 in [5]; 0.739 in [6]. In addition, the composite z-score in test [7] is 1.06; in test [9], 0.128; in [10], -0.0994; in test [11] it was 1.57; in [15], 0.111; in test [17], -0.209. Besides, the values for the composite z-score in [18], in [19] and in test [20] were 1.58, 0.344 and -0.0972, respectively. Also, the z-score in [8] was -2.68 (inactive); in test [12], -24.3 (active); in [13], -20.5 (active); in test [14], -4.75 (inactive); in test [16], -0.808 (inactive).
Turning to `C=CCN1C(=O)[C@@]2(O[C@@H](CCO)[C@H]([Si](C)(C)c3ccc(OC)cc3)[C@H]2C)c2cc(NC(C)=O)ccc21`, the composite z-score was -0.412 in test [1]; 0.299 in test [2]; -0.0887 in test [3]; 1.19 in test [4]; 1.07 in test [5]; 0.864 in test [6]. Moreover, the composite z-score in test [7] was 1.2; in [9], 0.55; in test [10] it was 0.294; in test [11] it was 1.15; in test [15], 1.96; in test [17], -0.0231. For the same compound, the composite z-score in test [18] stood at 1.23; in test [19], 0.725; in test [20], 0.118. In addition, the z-score in [8] was -0.174 (inactive); in test [12], 0.0173 (inactive); in test [13], -1.67 (inactive); in test [14] it was -0.741 (inactive); in [16] it was -0.203 (inactive).
